Experimental data from PubChem BioAssay AID489008 (National Center for Advancing Translational Sciences (NCATS), 2010).
Results filed as inconclusive are left out. The source made the active and inactive calls. Calls follow the shape of the dose curve; as a rule, active = well fitted inhibition curve with a large enough effect; inconclusive = small, poorly fitted or top-dose-only effect; inactive = flat fitted curve, though single readings scatter.

Target: Ferritin light chain (Equus caballus) (UniProt P02791)
Sequence (P02791 2-175 limits assumed): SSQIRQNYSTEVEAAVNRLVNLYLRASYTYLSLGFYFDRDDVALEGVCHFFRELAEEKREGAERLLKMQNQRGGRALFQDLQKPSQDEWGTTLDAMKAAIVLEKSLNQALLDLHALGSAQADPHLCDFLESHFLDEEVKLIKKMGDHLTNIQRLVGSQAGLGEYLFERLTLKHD
Experiment: Confirmation Assay for Identification of Novel General Anesthetics; also: nearly all actives have a fitted effect of over 40% in size
Conditions: apoferritin 1-aminoanthracene fluorescence displacement
How it was run: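 Competitive displacement of profluorescent 1-aminoanthracene from 10 uM horse-spleen apoferritin in 50% saturated 1-AMA/PBS; 10 min RT, fluorescence Ex 380/Em 535. Normalized to free 1-AMA and complex; four-parameter Hill fit.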
Potency is read from the fitted curve at half-maximal effect.

Row | SMILES | Potency
1 | COc1ccc(CNC(=O)CN2N=C(c3ccc(Cl)cc3)CCC2=O)cc1 | 20.7 µM (active)
2 | N/C(=N\OC(=O)Cc1ccc(-c2ccccc2)cc1)c1ccncc1 | 31.6 µM (active)
3 | CCCCOC(=O)Nc1ccc(C)c(Cl)c1 | 17.8 µM (active)
4 | Cc1ccc(CNc2ccc(CNc3ncn[nH]3)cc2)cc1 | 20 µM (active)
5 | Cc1cc(S(=O)(=O)NCCc2ccccc2)c(C)s1 | 15.8 µM (active)
6 | COC(=O)c1ccc(/C=N/OCC(=O)NC2CCCCCCC2)cc1 | 7.94 µM (active)
7 | O=c1[nH]cnc2sc3c(c12)CCCCC3 | 15.8 µM (active)
8 | CC1CCCCC1NC(=O)COC(=O)COc1ccccc1Cl (stereo not drawn) | 17.8 µM (active)
9 | O=C1NC2(CCCCCC2)Oc2ccccc21 | 20 µM (active)
10 | O=C(COC(=O)c1ccccn1)NC12CC3CC(CC(C3)C1)C2 | 7.94 µM (active)
11 | Cc1ccc(C2=NN(CC(=O)NC(C)c3ccccc3)C(=O)CC2)cc1 (stereo not drawn) | 31.6 µM (active)
12 | COc1ccc(/C=N/NC(=O)CC(=O)NC2CCCCC2)cc1 | 6.31 µM (active)
13 | CC1CCCCN1S(=O)(=O)Cc1ccccc1Cl (stereo not drawn) | 14.1 µM (active)
14 | O=C(CCNc1cccc(Cl)c1)c1ccco1 | 31.6 µM (active)
15 | Fc1ccccc1CSc1nncn1NC/C=C/c1ccccc1 | 31.6 µM (active)
16 | Cc1ccccc1Cn1nnc2sc3c(c2c1=O)CCCC3 | 15.8 µM (active)
17 | Cc1cc(C)n(-c2ccc(C(=O)NCc3ccc4c(c3)OCO4)cc2)n1 | 15.8 µM (active)
18 | COc1ccc(-c2ccc(=O)n(CC(=O)NCc3ccco3)n2)cc1 | 14.1 µM (active)
19 | Nc1nc(SCC(=O)C23CC4CC(CC(C4)C2)C3)n[nH]1 | 7.08 µM (active)

Row | SMILES | Potency
20 | O=C(CN1N=C(c2ccccc2)CCC1=O)NCc1cccs1 | 17.8 µM (active)
21 | Fc1ccccc1SCc1nnc(-c2ccccc2Br)o1 | 15.8 µM (active)
22 | CC(NC(=O)COC(=O)C1=COCCO1)C12CC3CC(CC(C3)C1)C2 (stereo not drawn) | 14.1 µM (active)
23 | O=C(NC1CCCCC1)N1CCCCCCC1 | 14.1 µM (active)
24 | Cc1ccc(NC(C)c2cc(Cl)ccc2O)cc1 (stereo not drawn) | 17.8 µM (active)
25 | O=C(Cn1nc(-c2ccc(Cl)cc2)ccc1=O)NCC1CCCO1 (stereo not drawn) | 14.1 µM (active)
26 | COc1ccc(CNc2ccc(C)c(C)c2)cc1 | 15.8 µM (active)
27 | CC(Nc1ccccc1)c1cccnc1 (stereo not drawn) | 15.8 µM (active)
28 | Oc1ccc(NCc2cccc(OCc3ccccc3)c2)cc1 | 15.8 µM (active)
29 | Nc1nnc(COc2cccc(C(F)(F)F)c2)s1 | 15.8 µM (active)
30 | Oc1ccc(C2C[C@H]3CC[C@@H]2C3)cc1O (stereo partly drawn) | 7.08 µM (active)
31 | O=C(COC(=O)CC1CC2CCC1C2)Nc1ccc(F)cc1 (stereo not drawn) | 20 µM (active)
32 | O=C(NC1CCCCC1)C(=S)NCc1ccccc1 | 15.8 µM (active)
33 | Cc1cc(C)c(C)c(OCC(=O)N2CCCCCC2)c1 | 17.8 µM (active)
34 | O=C1CC2(CCCC2)CC(=O)N1c1ccccc1 | 15.8 µM (active)
35 | O=C(NCc1ccccc1)Nc1cccn(Cc2ccccc2)c1=O | 8.91 µM (active)
36 | CC(C)(Nc1ccccc1)C(=O)c1ccccc1 | 12.6 µM (active)
37 | Cc1cc(C)n2nc(CC(=O)NC3CCCCCC3)nc2n1 | 8.91 µM (active)
38 | O=C(COC(=O)c1cccs1)NCC1CCCCC1 | 20 µM (active)
